# From PubChem BioAssay AID1906 (The Scripps Research Institute Molecular Screening Center, 2009)
# Screen size: about 300,000 compounds; about 1,500 (0.5%) were called active.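 How the source made its calls: active means inhibition above the mean of all tested compounds plus 3 SD, set per screening campaign (cut at about 17% in these data); inactive means the rest.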 Many of the other results were omitted from the sample, so actives are more common in it than they were.
# Test system: cathepsin L1 (Fasciola hepatica)
# Assay: CTSL1 protease inhibition, fluke enzyme – biochemical, QFRET, fluorogenic peptide substrate, counter-screen for PFM18AAP inhibitor project, primary screen (AID 1906);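 further: 0% = plate median of test compound wells and 100% = 1 µM Z-Phe-Ala-diazomethylketone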
# Details: recombinant F. hepatica cathepsin L1, Z-Leu-Arg-MCA fluorescence; at 5.96 µM; active compounds read high
row,SMILES,inhibition
1,CC(=O)c1ccccc1NC(=O)CC1(CC(=O)O)CCCCC1,2.79% (inactive)
2,CCc1ccccc1NC(=O)CSc1nnc([C@@H](NC(=O)OC(C)(C)C)C(C)CC)o1 (some centres undefined),36.5% (active)
3,COc1cc(C2C(N3C(=O)c4ccccc4C3=O)C(=O)N2c2ccc(C)c(C)c2)cc(OC)c1OC (centres undefined),3.07% (inactive)
4,CCSc1nc2c(c(=O)[nH]1)C(c1cccnc1)C(C(=O)OC(C)C)=C(C)N2 (centres undefined),4.8% (inactive)
5,O=C(CCl)NNc1cccc(Cl)n1,87.5% (active)
6,Cc1ccc(-c2nnc(C)c(N3CC(C)OC(C)C3)n2)cc1 (centres undefined),1.07% (inactive)
7,CCN(CC(=O)Nc1ccc(NC(C)=O)cc1)C(=O)C1CC(=O)N(Cc2ccc(C)cc2)C1 (centres undefined),6.92% (inactive)
8,CCN(Cc1ccccc1)C(=O)Cc1ccc(OC)c(S(=O)(=O)N2CCOCC2)c1,-0.92% (inactive)
9,Cc1ccc(N(C(=O)c2snc(C(N)=O)c2N)C(C(=O)NCC2CCCO2)c2c[nH]c3ccccc23)cc1 (centres undefined),-0.55% (inactive)
10,COC(=O)N(NC(=O)C(O)(C(C)C)C(C)C)c1ccccc1,-0.72% (inactive)
11,CN(Cc1ccccc1)C(=O)CSc1nc2ccccc2[nH]1,2.91% (inactive)
12,COc1ccc(COC(=O)NC(C(=O)O)c2ccccc2)cc1 (centres undefined),0.08% (inactive)
13,COc1ccc(CNC(=O)COC(=O)/C=C/c2ccc(S(=O)(=O)N3CCOCC3)cc2)cc1,0.44% (inactive)
14,O=C(COc1ccccc1)Nc1cc2c3c(c1)CC(=O)N3CCC2,-2.44% (inactive)
15,CC(=O)c1cc(C#N)c(SCC(=O)C(C)(C)C)nc1C,5.58% (inactive)
16,Cc1ccc(C2Nc3ccccc3C(=O)N2CCN2CCNC2=O)cc1 (centres undefined),28.6% (active)
17,C/C(=N\NC(=O)c1ccc2ccccc2c1)c1cccnc1,0.17% (inactive)
18,CCn1ccnc1CN(C)Cc1nc(-c2ccc3c(c2)OCO3)no1,-4.87% (inactive)
19,CCn1cnc2scc(-c3ccc(C)c(C)c3)c2c1=O,0.4% (inactive)
20,O=c1[nH]c(SCc2cccc(F)c2)nc2ccccc12,-0.09% (inactive)
21,COc1ccc(NC(=O)CN(C)C(=O)CNC(=O)C2CCCCC2)cc1,-1.07% (inactive)
22,CCOC(=O)Nc1sc(C(=O)N(C)C)c(C)c1C(=O)OCC,3.33% (inactive)
23,COc1ccc(C(C(=O)NC2CCCCC2)N(C(=O)c2snc(C(N)=O)c2N)c2ccccc2OC)cc1 (centres undefined),-2.13% (inactive)
24,CC(=O)c1cccc(NC(=S)N2CCN(S(C)(=O)=O)CC2)c1,-1.96% (inactive)

row,SMILES,inhibition
1,COC(=O)c1ccc(NC(=O)C23CC4CC(C2)CC(n2cnc(Cl)n2)(C4)C3)cc1,0.89% (inactive)
2,Cc1ccc(/C=C/C(=O)Nc2ccc([N+](=O)[O-])c(NC(=O)/C=C/c3ccc(C)o3)c2)o1,7.56% (inactive)
3,COC1=C(N2CCOCC2)C(=O)c2ccccc2C1=O,21.1% (active)
4,Cc1cccc(NC(=O)CSc2nnc(CCNC(=O)OC(C)(C)C)o2)c1C,-2.25% (inactive)
5,COc1ccc(CCNS(=O)(=O)c2cn(C)nc2C)cc1,-5.7% (inactive)
6,C/C(CCC(=O)OC[C@H]1O[C@H](C#Cc2ccccc2)C=C[C@@H]1Oc1ccc(C)cc1)=N\OC[C@@H](O)[C@H]1O[C@@H]2OC(C)(C)O[C@@H]2[C@H]1O,-0.48% (inactive)
7,Cc1cnc(C(=O)Oc2cccc(Cl)c2Cl)cn1,-0.8% (inactive)
8,C[C@H](NC(=O)OC(C)(C)C)c1nnc(SCC(=O)Nc2ccc(Br)cc2)o1,9.5% (inactive)
9,N#Cc1nc(N)nc(N(c2ccccc2)c2ccccc2)n1,56.4% (active)
10,O=C(NCCC1CCCCN1S(=O)(=O)c1cccs1)C(=O)Nc1ccc(F)cc1F (centres undefined),2.68% (inactive)
11,COc1ccc(/C=C/CN2CCN(Cc3ccc(C)cc3)C(CCO)C2)cc1 (centres undefined),7.06% (inactive)
12,CC(=O)N(CCCN(C)C)c1nc2ccc(C)cc2s1,2.99% (inactive)
13,Cc1ccc(NC(=O)CSc2nnc(COc3ccccc3C)o2)cc1,2.58% (inactive)
14,CCOc1cc(C2/C(=C(/O)c3ccc(S(=O)(=O)N4CCCCC4)cc3)C(=O)C(=O)N2CCOC)ccc1O (centres undefined),2.14% (inactive)
15,COc1ccc(CCNC(=O)CN2C(=O)CCSc3ccccc32)c(OC)c1,-0.1% (inactive)
16,CCCC(=O)Nc1cc(OCC)c(NC(=O)NC2CCCCC2)cc1OCC,-3.59% (inactive)
17,Cc1cc(NC(=O)CCC(=O)N(Cc2ccccc2)C(C(=O)NC2CCCC2)c2ccc(C)o2)no1 (centres undefined),29.5% (active)
18,Cc1cccc(NC(=O)CCN2CC(C)CC(C)C2)c1 (centres undefined),-3.49% (inactive)
19,COc1ccc(Cl)cc1C(=O)NCc1cn(C)nc1C,-1.11% (inactive)
20,Cc1ccc(S(=O)(=O)CC(=O)Nc2sc(C)c(C)c2C(N)=O)cc1,17.8% (active)
21,COc1cc(OC)nc(NC(=O)CCl)n1,19.4% (active)
22,CC1=NNC(=O)C1CC(=O)N/N=C/c1ccncc1 (centres undefined),2.89% (inactive)
23,Cc1ccc(OCCNC(=O)CCNS(=O)(=O)c2ccc(Br)cc2)cc1,0.55% (inactive)
24,O=C(CSc1nc2ccccc2[nH]1)N/N=C/C=C\c1ccccc1[N+](=O)[O-],4.39% (inactive)

row,SMILES,inhibition
1,COc1cccc2sc(N(CCCN(C)C)C(=O)CCS(=O)(=O)c3ccccc3)nc12,52.7% (active)
2,CC1CC(C)CN(CCC(=O)Nc2ccc3c(c2)CCC3)C1 (centres undefined),40.7% (active)
3,COc1cc(OC)nc(N/N=C(\c2ccccc2)c2ccncc2)n1,1.22% (inactive)
4,CC(C)Nc1nc(N(c2ccccc2)c2ccccc2)nc(-n2ccnc2)n1,-0.83% (inactive)
5,Cc1ccc(CNC(=O)Cn2cnc(S(=O)(=O)N3CCCCC3)c2)o1,17.4% (active)
6,Cc1cc(NC(=O)CCC(=O)N(c2ccccc2)C(C(=O)NC2CCCC2)c2ccncc2)no1 (centres undefined),-1.79% (inactive)
7,Nc1c(N(CCO)C(=O)C2CCCCC2)c(=O)[nH]c(=O)n1Cc1ccccc1,23.6% (active)
8,COc1ccccc1C(CNC(=O)c1cccc(NS(=O)(=O)c2ccc(Br)cc2)c1)N(C)C (centres undefined),4.17% (inactive)
9,COc1cc2ccccc2cc1C(=O)N(CCN(C)C)c1nc2c(F)cccc2s1,3.44% (inactive)
10,Cc1ccc(Cl)c(NC(=O)CN2CCN(C=O)CC2)c1,-5.16% (inactive)
11,O=C1OC(NC(=O)c2ccccc2)C(N2CCOCC2)=C1Cl (centres undefined),5.28% (inactive)
12,O=C(Cc1ccccc1)Nc1cccc(NC(=O)c2ccccc2)c1,-2.42% (inactive)
13,Cc1ccc(NC(=S)N(CCN2CCCCC2)Cc2ccco2)cc1C,-2.51% (inactive)
14,CCC(=O)Nc1nc(OC)cc(OC)n1,3.53% (inactive)
15,CN(CC(=O)Nc1cccc(F)c1)C(=O)C1CSC2(C)CCC(=O)N12 (centres undefined),-4.97% (inactive)
16,Cc1oc2c(c1C(=O)N1CCOCC1)C(=O)c1ccccc1C2=O,18.4% (active)
17,COc1cccc2sc(N(CCCN(C)C)C(=O)C(c3ccccc3)c3ccccc3)nc12,1.13% (inactive)
18,CCCCCNC(=O)C1c2ccccc2Oc2ccccc21,-9% (inactive)
19,COc1cccc(OCc2nnc3n2N=C(c2ccccc2)C(CC(=O)O)S3)c1 (centres undefined),-0.13% (inactive)
20,O=C(N/N=C/c1ccc([N+](=O)[O-])o1)c1cn(-c2ccccc2)nc1-c1ccc(F)cc1,1.54% (inactive)
21,c1csc(CN2CCN(Cc3cccs3)C2c2cccs2)c1,17% (active)
22,N#C/C(=C\c1ccccc1)c1n[nH]c(Cn2cncn2)n1,3.03% (inactive)
23,CC(=O)c1cc(C#N)c(N2CC(C)OC(C)C2)nc1C (centres undefined),20% (active)
24,CCOc1cc(C)ccc1OCc1nnc(SCC(=O)Nc2cccc(C(=O)O)c2)n1-c1ccccc1,-6.39% (inactive)

row,SMILES,inhibition
1,Cc1cc(NC(=O)CCC(=O)N(c2cccc(F)c2)C(C(=O)NC2CCCC2)c2ccncc2)no1 (centres undefined),-0.94% (inactive)
2,N#Cc1ccccc1NC(=O)c1cccc(COc2ccc(Cl)cc2Cl)c1,2.17% (inactive)
3,CC(=O)c1ccc(NC(=O)Cn2c(=O)oc3ccccc32)cc1,5.59% (inactive)
4,COc1cc(C(=O)N2CCN(C3CCC(C)CC3)CC2)cc(OC)c1OC (centres undefined),1.26% (inactive)
5,O=C(CSC1CC(=O)N(CCc2ccccc2)C1=O)Nc1ccc(Cl)cc1 (centres undefined),-0.89% (inactive)
6,CC12CCC(=O)N1C(C(=O)Nc1ccc(F)c(F)c1F)CS2 (centres undefined),2.04% (inactive)
7,COC(C[C@@H]1O[C@@H]1C(=O)[C@@H](C)OCc1ccccc1)OC,9.96% (inactive)
8,CC(=O)c1cccc(NC(=O)C2CCCN(S(=O)(=O)c3cccc4nonc34)C2)c1 (centres undefined),4.35% (inactive)
9,COc1ccc(Cl)cc1NC(=O)COC(=O)C(CC(C)C)N1C(=O)C2CC=CCC2C1=O (centres undefined),39.5% (active)
10,O=C(Nc1cc2c3c(c1)CC(=O)N3CCC2)c1ccccc1F,-1.43% (inactive)
11,O=C(c1ccc(F)cc1)N1CCCC(C(=O)N2CCCCC2)C1 (centres undefined),-2.4% (inactive)
12,COC(C(=O)Nc1ccc(S(=O)(=O)Nc2ccc(C)c(C)c2)cc1)c1ccccc1 (centres undefined),1.68% (inactive)
13,CCOC(=O)/C(=C\c1ccc([N+](=O)[O-])cc1)C(=O)c1cc(C(C)=O)c(Nc2ccccc2)s1,-2.81% (inactive)
14,COc1ccc(C(=O)NC(=S)N2CCNC(=O)C2CC(=O)OC(C)C)cc1 (centres undefined),-3.41% (inactive)
15,Cc1cccc(-n2c(SCC(=O)Nc3cccc(S(=O)(=O)NC4=NCCCCC4)c3)nc3ccccc3c2=O)c1C,0.48% (inactive)
16,CC(C)C[C@H](NC(=O)[C@@H]1O[C@H]1C(=O)O)C(=O)NCCCCN=C(N)N,112% (active)
17,Cc1ccc2cc(C)c(N3CCC(C)CC3)nc2c1,-2.83% (inactive)
18,COc1ccc(CN(C)C(=O)CC(c2ccccc2)c2ccccc2)cc1,2.03% (inactive)
19,CCN(CC)C(=O)CSc1nc2ccccc2o1,-2.89% (inactive)
20,COc1ccc(Cl)cc1NC(=O)CCN1CCOCC1,-1.4% (inactive)
21,Cc1ncn(C23CC4CC(CC(O)(C4)C2)C3)n1,23.6% (active)
22,CC[N+](C)(CC)CCC[n+]1c(-c2ccccc2)c2cc(N)ccc2c2ccc(N)cc21,108% (active)
